Experimental data published in PubChem BioAssay (NCATS).
Inconclusive results are not listed. Entries that show only a call come without a potency. Values without a mark were called inactive. Active and inactive are the calls of the source. Calls follow the shape of the dose curve; as a rule, active = well fitted curve in the direction sought with a large enough effect; inconclusive = small, poorly fitted or top-dose-only effect, or another doubt; inactive = no such curve, though single readings can be large; an effect the other way counts as inactive or inconclusive.

Experiments:
[1] = biological target: Cellular tumor antigen p53 (Homo sapiens) (UniProt P04637); assay: Primary qHTS for small molecule compounds that upregulate eGFP-tagged delta133p53alpha (in N-terminal) cells. (AID 2060322); details: NCI-H358 eGFP-delta133p53alpha fluorescence, 24 h; activation: hits give high values; also: nearly all actives have a fitted effect of over 75% in size; also: potency is read from the fitted curve at half-maximal effect; as to activation: series mostly up to about 56 µM
Cellular tumor antigen p53 (Homo sapiens), sequence (P04637 whole entry, looked up): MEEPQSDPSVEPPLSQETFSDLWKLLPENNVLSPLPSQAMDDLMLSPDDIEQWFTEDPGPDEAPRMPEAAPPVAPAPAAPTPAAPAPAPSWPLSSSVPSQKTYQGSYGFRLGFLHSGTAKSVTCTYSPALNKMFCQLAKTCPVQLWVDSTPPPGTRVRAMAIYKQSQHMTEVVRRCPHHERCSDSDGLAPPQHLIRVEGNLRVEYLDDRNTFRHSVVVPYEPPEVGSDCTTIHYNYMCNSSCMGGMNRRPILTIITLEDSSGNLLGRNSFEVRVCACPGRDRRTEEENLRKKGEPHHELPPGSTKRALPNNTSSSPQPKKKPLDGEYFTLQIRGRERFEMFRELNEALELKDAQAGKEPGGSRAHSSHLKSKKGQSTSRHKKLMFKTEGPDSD
Outline: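 NCI-H358 cells pre-induced 24 h with 10 ng/ml doxycycline to express N-terminal eGFP-delta133p53alpha, then dosed 24 h at 37C without doxycycline; fixed, Hoechst-stained, GFP intensity by laser scanning cytometry, normalized to DMSO (0%) and 57.5 uM 5-azacytidine (100%).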

[2] = biological target: Aldehyde dehydrogenase, mitochondrial (Homo sapiens) (UniProt P05091); assay: qHTS for Inhibitors of the Aldehyde Dehydrogenase Family (ALDH2) Primary screen (AID 2061308); also: nearly all actives have a fitted effect of over 55% in size
[3] = biological target: Retinaldehyde dehydrogenase 3 (Homo sapiens) (UniProt P47895); assay: qHTS for Inhibitors of the Aldehyde Dehydrogenase Family (ALDH1A3) Primary screen (AID 2061315)

Row | Structure (SMILES) | activation [1] [%] | Potency [2] | Potency [3] | Potency [1] | activity change, negative = inhibition [2] | activity change, negative = inhibition [3]
1 | CC(C)=CCC[C@](C)(O[C@@H]1O[C@H](CO)[C@@H](O)[C@H](O)[C@H]1O)[C@H]1CC[C@]2(C)[C@@H]1[C@H](O)CC1[C@@]3(C)CC[C@H](O)C(C)(C)C3[C@@H](O[C@@H]3O[C@H](CO)[C@@H](O)[C@H](O)[C@H]3O[C@@H]3O[C@@H](C)[C@H](O)[C@@H](O)[C@H]3O)C[C@]12C (stereo not given in full) | -21.4 | inactive | inactive | – | – | –
2 | C=C(CCO[C@@H]1O[C@H](CO)[C@@H](O)[C@H](O)[C@H]1O)C(=O)O | -22.3 | inactive | inactive | – | – | –
3 | CC1CCC2C(C)(C)C(O)CCC2(C)C12Cc1c(O)cc3c(c1O2)CN(C(CCC(N)=O)C(=O)O)C3=O (stereo not given) | -13.7 | inactive | inactive | – | – | –
4 | C/C1=C\C[C@H](O[C@@H]2O[C@H](CO)[C@@H](O)[C@H](O)[C@H]2O)/C(C)=C/[C@H]2OC(=O)[C@H](C)[C@@H]2CC1 | -8.04 | inactive | inactive | – | – | –
5 | O=C(c1ccccc1)c1c(O)cc(O)cc1O[C@@H]1O[C@H](CO)[C@@H](O)[C@H](O)[C@H]1O | -13 | inactive | inactive | – | – | –
6 | COc1cc(C(O)C(CO)Oc2ccc(CCCO[C@@H]3O[C@@H](C)[C@H](O)[C@@H](O)[C@H]3O)cc2OC)ccc1O (stereo not given in full) | -13.4 | inactive | inactive | – | – | –
7 | COc1cc(C(CO)CO[C@@H]2O[C@H](CO)[C@@H](O)[C@H](O)[C@H]2O)ccc1O (stereo not given in full) | -11.5 | inactive | inactive | – | – | –
8 | CCOC(=O)c1ccc(OCCC2CCN(c3ccc(C)nn3)CC2)cc1 | -17.9 | inactive | inactive | – | – | –
9 | CC(=O)O[C@@H]1[C@@H](OC(C)=O)[C@H](C)O[C@@H](O[C@H]2[C@@H]3C=CO[C@@H](O[C@@H]4O[C@H](CO)[C@@H](O)[C@H](O)[C@H]4O)[C@@H]3[C@@]3(CO)O[C@@H]23)[C@@H]1OC(=O)/C=C/c1ccccc1 | -1.53 | inactive | inactive | – | – | –
10 | CC(=O)O[C@@H]1C[C@@H](C)[C@](O)(CCC2=CC(=O)OC2)[C@@]2(C)CCCC(C)(C)C12 (stereo not given in full) | -29.8 | inactive | inactive | – | – | –
11 | OCc1ccc(O[C@@H]2O[C@H](CO)[C@@H](O)[C@H](O)[C@H]2O)cc1 | 2.68 | inactive | inactive | – | – | –
12 | COC(=O)[C@H]1[C@H]2C[C@@H]3c4[nH]c5cc(OC)ccc5c4CCN3C[C@H]2C[C@@H](OC(=O)/C=C/c2cc(OC)c(OC)c(OC)c2)[C@@H]1OC | – | inactive | inactive | 7.93 µM (active) | – | –
13 | C=CC(C)(O)CC[C@H]1C(=C)CCC2[C@](C)(C(=O)O)CCC[C@@]21C (stereo not given in full) | 24.1 | inactive | inactive | – | – | –
14 | CC(C)=CCC[C@](C)(O[C@@H]1O[C@H](CO[C@@H]2OC[C@@H](O)[C@H](O)[C@H]2O)[C@@H](O)[C@H](O)[C@H]1O)[C@H]1CC[C@]2(C)[C@@H]1[C@H](O)C[C@@H]1[C@@]3(C)CC[C@H](O[C@@H]4O[C@H](CO)[C@@H](O)[C@H](O)[C@H]4O)C(C)(C)[C@@H]3CC[C@]12C | 6.33 | inactive | inactive | – | – | –
15 | C[C@H](CN1CCCC1)C(=O)c1ccc(C(F)(F)F)cc1 | 21 | inactive | inactive | – | – | –
16 | COC(=O)C1(Cc2ccc(O)cc2)OC(=O)C(OC)=C1c1ccc(O)cc1 (stereo not given) | -7.63 | inactive | inactive | – | – | –
17 | CC(=O)O[C@@H]1CC2C(C)(C)C(=O)C=C[C@]2(C)C2CC[C@]3(C)C(=CC(=O)[C@@H]3c3ccoc3)[C@@]21C (stereo not given in full) | 1.53 | inactive | inactive | – | – | –
18 | Nc1nc2c(s1)CCN(Cc1ccc(Cl)cc1)CC2 | 19.1 | inactive | inactive | – | – | –
19 | C=C1[C@H]2CCC3[C@]4(C)CCC[C@@](C)(C(=O)O)C4CC[C@]3(C2)[C@H]1OC(C)=O (stereo not given in full) | -17.6 | inactive | inactive | – | – | –
20 | C[C@@H]1O[C@@H](O[C@H]2[C@H](O[C@H]3[C@H](O)[C@@H](C(=O)O)O[C@@H](O[C@H]4CC[C@@]5(C)C(CC[C@]6(C)C5CC[C@]57OC[C@@]8(CCC(C)(C)CC85)[C@H](O)C[C@]76C)C4(C)C)[C@@H]3O[C@@H]3O[C@H](CO)[C@@H](O[C@@H]4OC[C@@H](O)[C@H](O)[C@H]4O)[C@H](O)[C@H]3O)O[C@H](CO)[C@H](O)[C@@H]2O)[C@H](O)[C@H](O)[C@H]1O (stereo not given in full) | -6.87 | – | – | – | 5.88% [at 11.2 µM] | -5.39% [at 11.2 µM]
